Screen size: about 5,500 compounds; about 2,000 (36%) were called active. About 18% were inconclusive and are not listed. Rule as the data show it: active = normalized growth mostly below about 0.91 (no sharp cut-off); inconclusive = no clear call, values can overlap the other calls; inactive = mostly above about 0.92. This is one part of the list.
Assay: chemical genetic growth profiling, strain panel (AID 1159580);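 also: tested at 20 µM; growth read once vehicle control cultures reached saturation at 30 °C; 1 = growth at the plate median or of vehicle wells; lower values mean less growth of the strain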
Settings: growth OD

Measured: normalized growth

CCCCCC(O)C1C(=O)OC(C)C(O)/C=C/C=C/C=C/C=C/C=C(\C)C(O)CC(O)CC(O)CC(O)CC(O)CC(O)CC1O (configuration not stated)
inactive: S. cerevisiae deletion strains, locus YJR075W, strain HOC1, hits give low values 0.994 | S. cerevisiae deletion strains, locus YKL009W, strain mrt4, hits give low values 0.999 | S. cerevisiae deletion strains, locus YKL068W, hits give low values 1.03 | S. cerevisiae deletion strains, locus YKL085W, strain MDH1 (second series), hits give low values 0.975 | S. cerevisiae deletion strains, locus YKL085W, strain MDH1, hits give low values 0.975 | S. cerevisiae deletion strains, locus YKL160W, strain elf1, hits give low values 1.01 | S. cerevisiae deletion strains, locus YKL190W, strain CNB1, hits give low values 1.01 | S. cerevisiae deletion strains, locus YKR001C, strain vps1, hits give low values 1.03 | S. cerevisiae deletion strains, locus YKR026C, strain gcn3, hits give low values 0.966 | S. cerevisiae deletion strains, locus YKR091W, strain srl3, hits give low values 0.995 | S. cerevisiae deletion strains, locus YLL001W, strain dnm1, hits give low values 1.01 | S. cerevisiae deletion strains, locus YLL026W, hits give low values 0.982 | S. cerevisiae deletion strains, locus YLL041C, strain sdh2, hits give low values 0.994 | S. cerevisiae deletion strains, locus YLR027C, strain aat2, hits give low values 0.983 | S. cerevisiae deletion strains, locus YLR039C, strain RIC1, hits give low values 1.08 | S. cerevisiae deletion strains, locus YLR058C, strain SHM2, hits give low values 1.01 | S. cerevisiae deletion strains, locus YLR102C, strain apc9, hits give low values 1.02 | S. cerevisiae deletion strains, locus YLR113W, strain HOG1, hits give low values 0.951 | S. cerevisiae deletion strains, locus YLR221C, strain rsa3, hits give low values 1 | S. cerevisiae deletion strains, locus YLR258W, strain gsy2, hits give low values 0.991 | S. cerevisiae deletion strains, locus YLR262C, strain YPT6 (second series), hits give low values 0.997 | S. cerevisiae deletion strains, locus YLR262C, strain YPT6, hits give low values 1.09 | S. cerevisiae deletion strains, locus YLR268W, strain sec22, hits give low values 1.02 | S. cerevisiae deletion strains, locus YLR320W, strain mms22, hits give low values 0.992 | S. cerevisiae deletion strains, locus YLR330W, strain CHS5, hits give low values 1.01 | S. cerevisiae deletion strains, locus YLR342W, strain FKS1 (second series), hits give low values 1.06 | S. cerevisiae deletion strains, locus YLR342W, strain FKS1, hits give low values 0.983 | S. cerevisiae deletion strains, locus YLR357W, strain rsc2, hits give low values 0.972 | S. cerevisiae deletion strains, locus YLR370C, strain arc18, hits give low values 0.982 | S. cerevisiae deletion strains, locus YLR371W, strain rom2, hits give low values 1.02 | S. cerevisiae deletion strains, locus YLR384C, strain iki3, hits give low values 0.985 | S. cerevisiae deletion strains, locus YLR418C, strain cdc73, hits give low values 1.02 | S. cerevisiae deletion strains, locus YML016C, strain PPZ1, hits give low values 1.01 | S. cerevisiae deletion strains, locus YML032C, strain rad52, hits give low values 1.04 | S. cerevisiae deletion strains, locus YML120C, strain ndi1, hits give low values 1 | S. cerevisiae deletion strains, locus YML124C, strain tub3, hits give low values 1.02 | S. cerevisiae deletion strains, locus YMR058W, strain fet3, hits give low values 0.997 | S. cerevisiae deletion strains, locus YMR078C, strain ctf18, hits give low values 1.03 | S. cerevisiae deletion strains, locus YMR125W, strain sto1, hits give low values 0.959 | S. cerevisiae deletion strains, locus YMR129W, hits give low values 0.977 | S. cerevisiae deletion strains, locus YMR205C, strain PFK2, hits give low values 0.955 | S. cerevisiae deletion strains, locus YMR223W, strain ubp8, hits give low values 1.03 | S. cerevisiae deletion strains, locus YMR231W, strain pep5, hits give low values 1 | S. cerevisiae deletion strains, locus YMR263W, strain SAP30, hits give low values 1.01 | S. cerevisiae deletion strains, locus YMR307W, strain GAS1, hits give low values 1.12 | S. cerevisiae deletion strains, locus YNL067W, strain RPL9B, hits give low values 1.01 | S. cerevisiae deletion strains, locus YNL071W, strain lat1, hits give low values 0.996 | S. cerevisiae deletion strains, locus YNL128W, strain TEP1, hits give low values 0.998 | S. cerevisiae deletion strains, locus YNL153C, strain GIM3, hits give low values 0.994 | S. cerevisiae deletion strains, locus YNL183C, strain NPR1, hits give low values 0.928 | S. cerevisiae deletion strains, locus YNL209W, strain ssb2, hits give low values 0.997 | S. cerevisiae deletion strains, locus YNL233W, strain BNI4, hits give low values 1 | S. cerevisiae deletion strains, locus YNL248C, strain rpa49, hits give low values 1.01 | S. cerevisiae deletion strains, locus YNL250W, strain rad50, hits give low values 1 | S. cerevisiae deletion strains, locus YNL271C, strain bni1, hits give low values 1.02 | S. cerevisiae deletion strains, locus YNL298W, strain CLA4, hits give low values 1.02 | S. cerevisiae deletion strains, locus YNL307C, strain MCK1, hits give low values 1.06 | S. cerevisiae deletion strains, locus YNL322C, strain KRE1 (second series), hits give low values 0.989 | S. cerevisiae deletion strains, locus YNL322C, strain KRE1, hits give low values 1.01 | S. cerevisiae deletion strains, locus YNR049C, strain mso1, hits give low values 0.984 | S. cerevisiae deletion strains, locus YNR052C, strain pop2, hits give low values 1.02 | S. cerevisiae deletion strains, locus YOL006C, strain TOP1, hits give low values 1.01 | S. cerevisiae deletion strains, locus YOL012C, strain htz1 1.12 | S. cerevisiae deletion strains, locus YOL147C, strain pex11, hits give low values 1.02 | S. cerevisiae deletion strains, locus YOR001W, strain rrp6, hits give low values 1 | S. cerevisiae deletion strains, locus YOR061W, strain CKA2, hits give low values 1.01 | S. cerevisiae deletion strains, locus YOR069W, strain VPS5, hits give low values 0.999 | S. cerevisiae deletion strains, locus YOR070C, strain gyp1, hits give low values 0.989 | S. cerevisiae deletion strains, locus YOR080W, strain dia2, hits give low values 0.976 | S. cerevisiae deletion strains, locus YOR083W, strain WHI5, hits give low values 1.01 | S. cerevisiae deletion strains, locus YOR106W, strain vam3, hits give low values 1.01 | S. cerevisiae deletion strains, locus YOR136W, strain idh2, hits give low values 1.03 | S. cerevisiae deletion strains, locus YOR144C, strain elg1, hits give low values 1.03 | S. cerevisiae deletion strains, locus YOR184W, strain ser1, hits give low values 1.06 | S. cerevisiae deletion strains, locus YOR231W, strain MKK1, hits give low values 0.954 | S. cerevisiae deletion strains, locus YOR265W, strain rbl2, hits give low values 0.995 | S. cerevisiae deletion strains, locus YOR270C, strain vph1, hits give low values 1.01 | S. cerevisiae deletion strains, locus YOR290C, strain snf2, hits give low values 0.995 | S. cerevisiae deletion strains, locus YOR316C, strain cot1, hits give low values 1.02 | S. cerevisiae deletion strains, locus YPL051W, strain arl3, hits give low values 0.996 | S. cerevisiae deletion strains, locus YPL055C, strain LGE1, hits give low values 1.01 | S. cerevisiae deletion strains, locus YPL078C, strain atp4, hits give low values 1.01 | S. cerevisiae deletion strains, locus YPL106C, strain sse1, hits give low values 0.987 | S. cerevisiae deletion strains, locus YPL240C, strain hsp82, hits give low values 1.02 | S. cerevisiae deletion strains, locus YPL241C, strain CIN2, hits give low values 1.01 | S. cerevisiae deletion strains, locus YPL256C, strain CLN2, hits give low values 0.975 | S. cerevisiae deletion strains, locus YPR119W, strain clb2, hits give low values 1.02 | S. cerevisiae deletion strains, locus YPR141C, strain kar3, hits give low values 1.03 | S. cerevisiae deletion strains, locus YPR163C, strain tif3, hits give low values 1.02 | S. cerevisiae deletion strains, locus YPR167C, strain met16, hits give low values 1.02 | S. cerevisiae deletion strains, strain wtn01, hits give low values 1.01 | S. cerevisiae strains, strain wild type, hits give low values 1.01
